Experimental data reported in publication PMC11006913.
Where a chain is given by its changes, count along the chain named.

Key:
Experiment in all cases: PBM; 200 nM protein, PBS
Details in all cases: dsDNA, one strand shown
HOXB4 [1] = biological target: HOXB4 (Homo sapiens, UniProt P17483 148-234)
ALX4 [2] = biological target: ALX4 (Homo sapiens, UniProt Q9H161 200-286)
ALX4 [3] = biological target: ALX4 (Homo sapiens, UniProt Q9H161 200-286, Q225E)
HOXB4 [4] = biological target: HOXB4 (Homo sapiens, UniProt P17483 148-234, V174I)
HOXB6 [5] = biological target: HOXB6 (Homo sapiens, UniProt P17509 132-218, K202E)
ALX1 [6] = biological target: ALX1 (Homo sapiens, UniProt Q15699 118-204, L144V)
ALX1 [7] = biological target: ALX1 (Homo sapiens, UniProt Q15699 118-204, L144R)
ALX1 [8] = biological target: ALX1 (Homo sapiens, UniProt Q15699 118-204)
HOXB6 [9] = biological target: HOXB6 (Homo sapiens, UniProt P17509 132-218)
HOXA2 [10] = biological target: HOXA2 (Homo sapiens, UniProt O43364 129-215, R185T)
HOXD13 [11] = biological target: HOXD13 (Homo sapiens, UniProt P35453 263-343, T313R)
HOXA2 [12] = biological target: HOXA2 (Homo sapiens, UniProt O43364 129-215, R185K)
HOXD13 [13] = biological target: HOXD13 (Homo sapiens, UniProt P35453 263-343)
HOXD13 [14] = biological target: HOXD13 (Homo sapiens, UniProt P35453 263-343, T313A)
HOXA2 [15] = biological target: HOXA2 (Homo sapiens, UniProt O43364 129-215, Y150S)
HOXA2 [16] = biological target: HOXA2 (Homo sapiens, UniProt O43364 129-215)
HOXC10 [17] = biological target: HOXC10 (Homo sapiens, UniProt Q9NYD6 254-340)
NKX2-6 [18] = biological target: T1, NKX2-6 (Homo sapiens, UniProt A6NCS4 118-204, R150C)
T1 sequence: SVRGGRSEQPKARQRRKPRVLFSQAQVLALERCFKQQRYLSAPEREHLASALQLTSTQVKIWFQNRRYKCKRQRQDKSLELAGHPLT

MSX2 [19] = biological target: MSX2 (Homo sapiens, UniProt P35548 130-214, R199I)
ALX3 [20] = biological target: ALX3 (Homo sapiens, UniProt O95076 139-225, N203Q)
HOXC10 [21] = biological target: HOXC10 (Homo sapiens, UniProt Q9NYD6 254-340, K271E)
MSX2 [22] = biological target: MSX2 (Homo sapiens, UniProt P35548 130-214)
ALX3 [23] = biological target: ALX3 (Homo sapiens, UniProt O95076 139-225)
ALX3 [24] = biological target: ALX3 (Homo sapiens, UniProt O95076 139-225, L168Q)
ALX3 [25] = biological target: ALX3 (Homo sapiens, UniProt O95076 139-225, L168V)
MSX2 [26] = biological target: MSX2 (Homo sapiens, UniProt P35548 130-214, F161Y)
ALX3 [27] = biological target: ALX3 (Homo sapiens, UniProt O95076 139-225, N203S)
PAX4 [28] = biological target: T2, PAX4 (Homo sapiens, UniProt O43316 9-242, R200K)
T2 sequence: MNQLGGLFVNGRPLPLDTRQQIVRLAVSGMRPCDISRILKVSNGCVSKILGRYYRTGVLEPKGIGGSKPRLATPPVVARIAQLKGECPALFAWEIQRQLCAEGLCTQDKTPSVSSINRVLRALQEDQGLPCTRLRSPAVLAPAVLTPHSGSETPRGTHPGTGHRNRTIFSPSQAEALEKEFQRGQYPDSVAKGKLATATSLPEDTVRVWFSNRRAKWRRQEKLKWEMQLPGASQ

PAX4 [29] = biological target: T3, PAX4 (Homo sapiens, UniProt O43316 9-242)
T3 sequence: T2 sequence with K192R

PAX4 [30] = biological target: T4, PAX4 (Homo sapiens, UniProt O43316 9-242, R200Q)
T4 sequence: T2 sequence with K192Q

PAX4 [31] = biological target: T5, PAX4 (Homo sapiens, UniProt O43316 9-242, F177V)
T5 sequence: T2 sequence with F169V, K192R

PAX4 [32] = biological target: T6, PAX4 (Homo sapiens, UniProt O43316 9-242, F177Y)
T6 sequence: T2 sequence with F169Y, K192R

PAX4 [33] = biological target: T7, PAX4 (Homo sapiens, UniProt O43316 9-242, R227W)
T7 sequence: T2 sequence with K192R, R219W

PRRX1 [34] = biological target: PRRX1 (Homo sapiens, UniProt P54821 80-166, F113S)
NKX2-6 [35] = biological target: T8, NKX2-6 (Homo sapiens, UniProt A6NCS4 118-204)
T8 sequence: T1 sequence with C33R

NKX2-6 [36] = biological target: T9, NKX2-6 (Homo sapiens, UniProt A6NCS4 118-204, F151L)
T9 sequence: T1 sequence with C33R, F34L

PRRX1 [37] = biological target: PRRX1 (Homo sapiens, UniProt P54821 80-166)
PRRX1 (Homo sapiens, UniProt P54821 80-166), sequence (P54821 80-166): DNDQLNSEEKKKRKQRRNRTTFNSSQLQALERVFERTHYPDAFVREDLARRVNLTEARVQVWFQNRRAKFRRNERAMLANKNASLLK

HOXB4 (Homo sapiens, UniProt P17483 148-234, V174I), sequence (P17483 148-234 V174I): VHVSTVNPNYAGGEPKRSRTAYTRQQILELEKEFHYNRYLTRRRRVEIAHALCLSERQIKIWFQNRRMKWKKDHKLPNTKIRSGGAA
HOXB4 (Homo sapiens, UniProt P17483 148-234), sequence (P17483 148-234): as the sequence (P17483 148-234 V174I) above, with I27V counted along it
ALX3 (Homo sapiens, UniProt O95076 139-225, L168Q), sequence (O95076 139-225 L168Q): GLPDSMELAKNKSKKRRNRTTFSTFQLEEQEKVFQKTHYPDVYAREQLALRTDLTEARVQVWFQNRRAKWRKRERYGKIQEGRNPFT
ALX1 (Homo sapiens, UniProt Q15699 118-204, L144R), sequence (Q15699 118-204 L144R): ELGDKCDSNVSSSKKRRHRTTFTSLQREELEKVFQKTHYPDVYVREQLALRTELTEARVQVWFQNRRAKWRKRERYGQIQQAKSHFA
MSX2 (Homo sapiens, UniProt P35548 130-214, R199I), sequence (P35548 130-214 R199I): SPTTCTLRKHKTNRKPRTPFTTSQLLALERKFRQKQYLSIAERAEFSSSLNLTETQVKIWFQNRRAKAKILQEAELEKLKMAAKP
HOXB6 (Homo sapiens, UniProt P17509 132-218, K202E), sequence (P17509 132-218 K202E): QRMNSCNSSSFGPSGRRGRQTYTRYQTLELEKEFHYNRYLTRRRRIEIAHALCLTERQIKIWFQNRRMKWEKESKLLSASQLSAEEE
HOXC10 (Homo sapiens, UniProt Q9NYD6 254-340, K271E), sequence (Q9NYD6 254-340 K271E): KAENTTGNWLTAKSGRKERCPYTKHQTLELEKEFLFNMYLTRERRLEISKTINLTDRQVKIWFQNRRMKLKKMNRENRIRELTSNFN
PRRX1 (Homo sapiens, UniProt P54821 80-166, F113S), sequence (P54821 80-166 F113S): as the sequence (P54821 80-166) above, with F34S counted along it
ALX3 (Homo sapiens, UniProt O95076 139-225, L168V), sequence (O95076 139-225 L168V): as the sequence (O95076 139-225 L168Q) above, with Q30V counted along it
MSX2 (Homo sapiens, UniProt P35548 130-214, F161Y), sequence (P35548 130-214 F161Y): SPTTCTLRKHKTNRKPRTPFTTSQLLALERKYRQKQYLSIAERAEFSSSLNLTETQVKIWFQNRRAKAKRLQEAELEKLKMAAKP
HOXA2 (Homo sapiens, UniProt O43364 129-215), sequence (O43364 129-215): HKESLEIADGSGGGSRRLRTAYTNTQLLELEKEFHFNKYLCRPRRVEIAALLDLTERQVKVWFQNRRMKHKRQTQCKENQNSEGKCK
HOXB6 (Homo sapiens, UniProt P17509 132-218), sequence (P17509 132-218): as the sequence (P17509 132-218 K202E) above, with E71K counted along it
HOXD13 (Homo sapiens, UniProt P35453 263-343, T313R), sequence (P35453 263-343 T313R): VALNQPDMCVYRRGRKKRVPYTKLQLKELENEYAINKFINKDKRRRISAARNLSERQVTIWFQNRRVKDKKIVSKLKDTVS
ALX3 (Homo sapiens, UniProt O95076 139-225), sequence (O95076 139-225): as the sequence (O95076 139-225 L168Q) above, with Q30L counted along it
ALX3 (Homo sapiens, UniProt O95076 139-225, N203S), sequence (O95076 139-225 N203S): as the sequence (O95076 139-225 L168Q) above, with Q30L, N65S counted along it
MSX2 (Homo sapiens, UniProt P35548 130-214), sequence (P35548 130-214): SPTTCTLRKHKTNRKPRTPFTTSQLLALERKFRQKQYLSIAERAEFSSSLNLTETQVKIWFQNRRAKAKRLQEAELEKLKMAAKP
HOXD13 (Homo sapiens, UniProt P35453 263-343, T313A), sequence (P35453 263-343 T313A): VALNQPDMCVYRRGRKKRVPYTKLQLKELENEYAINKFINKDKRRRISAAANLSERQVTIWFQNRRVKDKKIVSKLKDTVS
ALX4 (Homo sapiens, UniProt Q9H161 200-286, Q225E), sequence (Q9H161 200-286 Q225E): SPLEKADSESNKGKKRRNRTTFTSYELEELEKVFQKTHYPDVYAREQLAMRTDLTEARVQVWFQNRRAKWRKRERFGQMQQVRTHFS
HOXC10 (Homo sapiens, UniProt Q9NYD6 254-340), sequence (Q9NYD6 254-340): as the sequence (Q9NYD6 254-340 K271E) above, with E18K counted along it
ALX1 (Homo sapiens, UniProt Q15699 118-204, L144V), sequence (Q15699 118-204 L144V): as the sequence (Q15699 118-204 L144R) above, with R27V counted along it
ALX3 (Homo sapiens, UniProt O95076 139-225, N203Q), sequence (O95076 139-225 N203Q): as the sequence (O95076 139-225 L168Q) above, with Q30L, N65Q counted along it
HOXD13 (Homo sapiens, UniProt P35453 263-343), sequence (P35453 263-343): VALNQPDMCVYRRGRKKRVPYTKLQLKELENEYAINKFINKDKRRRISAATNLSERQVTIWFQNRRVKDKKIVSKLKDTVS
HOXA2 (Homo sapiens, UniProt O43364 129-215, Y150S), sequence (O43364 129-215 Y150S): as the sequence (O43364 129-215) above, with Y22S counted along it
ALX4 (Homo sapiens, UniProt Q9H161 200-286), sequence (Q9H161 200-286): as the sequence (Q9H161 200-286 Q225E) above, with E26Q counted along it
HOXA2 (Homo sapiens, UniProt O43364 129-215, R185T), sequence (O43364 129-215 R185T): as the sequence (O43364 129-215) above, with R57T counted along it
HOXA2 (Homo sapiens, UniProt O43364 129-215, R185K), sequence (O43364 129-215 R185K): as the sequence (O43364 129-215) above, with R57K counted along it
ALX1 (Homo sapiens, UniProt Q15699 118-204), sequence (Q15699 118-204): as the sequence (Q15699 118-204 L144R) above, with R27L counted along it

For CCTGTGGA, the binding signal (HOXB4 [1]) was 7.33 upbm affinity estimate (log intensity, higher = more binding, comparable within an allelic series), the binding signal (ALX4 [2]) was 8.17 upbm affinity estimate (log intensity, higher = more binding, comparable within an allelic series) and the binding signal (ALX4 [3]) was 8.04 upbm affinity estimate (log intensity, higher = more binding, comparable within an allelic series). The binding signal (HOXB4 [4]) was 7.56 upbm affinity estimate (log intensity, higher = more binding, comparable within an allelic series).
For TGGCATAA, the binding signal (HOXB4 [1]) was 10 upbm affinity estimate (log intensity, higher = more binding, comparable within an allelic series) and the binding signal (HOXB4 [4]) was 9.76 upbm affinity estimate (log intensity, higher = more binding, comparable within an allelic series).
AGGCGCGC was tested, and the binding signal (HOXB4 [1]) was 7.53 upbm affinity estimate (log intensity, higher = more binding, comparable within an allelic series), the binding signal (HOXB6 [5]) was 9.19 upbm affinity estimate (log intensity, higher = more binding, comparable within an allelic series) and the binding signal (HOXB4 [4]) was 7.6 upbm affinity estimate (log intensity, higher = more binding, comparable within an allelic series). For the same sequence, the binding signal (ALX1 [6]) was 6.59 upbm affinity estimate (log intensity, higher = more binding, comparable within an allelic series), the binding signal (ALX1 [7]) was 6.72 upbm affinity estimate (log intensity, higher = more binding, comparable within an allelic series) and the binding signal (ALX1 [8]) was 6.44 upbm affinity estimate (log intensity, higher = more binding, comparable within an allelic series). For the same sequence, the binding signal (HOXB6 [9]) was 8.96 upbm affinity estimate (log intensity, higher = more binding, comparable within an allelic series).
In the case of CGGGGGGA, the binding signal (HOXB4 [1]) is reported as 7.79 upbm affinity estimate (log intensity, higher = more binding, comparable within an allelic series), the binding signal (HOXA2 [10]) is reported as 7.04 upbm affinity estimate (log intensity, higher = more binding, comparable within an allelic series) and the binding signal (HOXB4 [4]) is reported as 7.87 upbm affinity estimate (log intensity, higher = more binding, comparable within an allelic series). For the same sequence, the binding signal (HOXD13 [11]) was 8.99 upbm affinity estimate (log intensity, higher = more binding, comparable within an allelic series), the binding signal (HOXA2 [12]) was 10.1 upbm affinity estimate (log intensity, higher = more binding, comparable within an allelic series) and the binding signal (HOXD13 [13]) was 9.17 upbm affinity estimate (log intensity, higher = more binding, comparable within an allelic series). The binding signal (HOXD13 [14]) was 9.29 upbm affinity estimate (log intensity, higher = more binding, comparable within an allelic series), the binding signal (HOXA2 [15]) was 10.3 upbm affinity estimate (log intensity, higher = more binding, comparable within an allelic series) and the binding signal (HOXA2 [16]) was 7.09 upbm affinity estimate (log intensity, higher = more binding, comparable within an allelic series).
In the case of GAGCCGGC, the binding signal (HOXB4 [1]) is reported as 7.56 upbm affinity estimate (log intensity, higher = more binding, comparable within an allelic series), the binding signal (HOXC10 [17]) is reported as 10 upbm affinity estimate (log intensity, higher = more binding, comparable within an allelic series) and the binding signal (HOXB4 [4]) is reported as 7.62 upbm affinity estimate (log intensity, higher = more binding, comparable within an allelic series). For the same sequence, the binding signal (NKX2-6 [18]) was 9.46 upbm affinity estimate (log intensity, higher = more binding, comparable within an allelic series), the binding signal (MSX2 [19]) was 9.47 upbm affinity estimate (log intensity, higher = more binding, comparable within an allelic series) and the binding signal (ALX3 [20]) was 7.82 upbm affinity estimate (log intensity, higher = more binding, comparable within an allelic series). The binding signal (HOXC10 [21]) was 9.91 upbm affinity estimate (log intensity, higher = more binding, comparable within an allelic series), the binding signal (MSX2 [22]) was 9.45 upbm affinity estimate (log intensity, higher = more binding, comparable within an allelic series) and the binding signal (ALX3 [23]) was 7.87 upbm affinity estimate (log intensity, higher = more binding, comparable within an allelic series). For the same sequence, the binding signal (ALX3 [24]) was 7.74 upbm affinity estimate (log intensity, higher = more binding, comparable within an allelic series), the binding signal (ALX3 [25]) was 7.7 upbm affinity estimate (log intensity, higher = more binding, comparable within an allelic series) and the binding signal (MSX2 [26]) was 9.45 upbm affinity estimate (log intensity, higher = more binding, comparable within an allelic series). For the same sequence, the binding signal (ALX3 [27]) was 7.79 upbm affinity estimate (log intensity, higher = more binding, comparable within an allelic series).
GGCTAATA was tested, and the binding signal (HOXB4 [1]) was 11.6 upbm affinity estimate (log intensity, higher = more binding, comparable within an allelic series) and the binding signal (HOXB4 [4]) was 11.9 upbm affinity estimate (log intensity, higher = more binding, comparable within an allelic series).
In the case of CCTGCCCC, the binding signal (HOXB4 [1]) is reported as 7.51 upbm affinity estimate (log intensity, higher = more binding, comparable within an allelic series), the binding signal (PAX4 [28]) is reported as 9.03 upbm affinity estimate (log intensity, higher = more binding, comparable within an allelic series) and the binding signal (PAX4 [29]) is reported as 9.15 upbm affinity estimate (log intensity, higher = more binding, comparable within an allelic series). For the same sequence, the binding signal (HOXB4 [4]) was 7.65 upbm affinity estimate (log intensity, higher = more binding, comparable within an allelic series), the binding signal (PAX4 [30]) was 9.01 upbm affinity estimate (log intensity, higher = more binding, comparable within an allelic series) and the binding signal (PAX4 [31]) was 9.07 upbm affinity estimate (log intensity, higher = more binding, comparable within an allelic series). The binding signal (PAX4 [32]) was 9 upbm affinity estimate (log intensity, higher = more binding, comparable within an allelic series) and the binding signal (PAX4 [33]) was 9.13 upbm affinity estimate (log intensity, higher = more binding, comparable within an allelic series).
In the case of CAGGCACG, the binding signal (HOXB4 [1]) is reported as 7.26 upbm affinity estimate (log intensity, higher = more binding, comparable within an allelic series), the binding signal (PRRX1 [34]) is reported as 9.38 upbm affinity estimate (log intensity, higher = more binding, comparable within an allelic series) and the binding signal (HOXB4 [4]) is reported as 7.43 upbm affinity estimate (log intensity, higher = more binding, comparable within an allelic series). For the same sequence, the binding signal (NKX2-6 [35]) was 9.31 upbm affinity estimate (log intensity, higher = more binding, comparable within an allelic series), the binding signal (NKX2-6 [36]) was 9.26 upbm affinity estimate (log intensity, higher = more binding, comparable within an allelic series) and the binding signal (PRRX1 [37]) was 9.24 upbm affinity estimate (log intensity, higher = more binding, comparable within an allelic series).
